Assay outcomes from PubChem.
Hits are enriched below; roughly 12% of the tested compounds scored in any of these assays.
HP1b chromo inh: HTS for Inhibitors of HP1-beta Chromodomain Interactions with Methylated Histone Tails; Chromobox protein homolog 1 (Homo sapiens), P83916; AlphaScreen HP1-beta / biotin-H3K9me3 peptide binding; Potency, µM (highest dose often 114 µM), without a hit: at the highest dose activity change, negative = inhibition, most hits filed as inhibitors; hit rate 0.56% among 390,000; further: nearly all actives have a fitted effect of over 70% in size
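Compound inhibition of the preformed complex between 50 nM HP1-beta and 50 nM biotinylated H3K9me3 peptide was read by AlphaScreen. Buffer was PBS pH 7.4 with 0.01% Tween-20. Incubations ran 30 min at room temperature, with 10 ug/mL donor/acceptor beads.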
BAZ2B block: qHTS Assay for Inhibitors of BAZ2B; hit rate 4.4% among 360,000; AlphaScreen BAZ2B-H3K14Ac peptide displacement; Potency, µM (doses to about 114 µM), for the others: top-dose activity change, negative = inhibition, actives largely listed as inhibitors; AID 504333, 2011; further: on the % scale 0 is the no-effect control and ±100 the full control effect; nearly all actives have a fitted effect of over 60% in size
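BAZ2B (50 nM) with biotin-H3(5-23)K14Ac peptide (50 nM) in PBS pH 7.4, 0.01% Tween-20, preformed 30 min, then compound 30 min at room temperature; top concentration 110uM. AlphaScreen streptavidin donor/nickel chelate acceptor beads (10 ug/mL final), 20 min dark, signal read.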
Sfp PPTase inh: qHTS Assay for Inhibitors of Bacillus subtilis Sfp phosphopantetheinyl transferase (PPTase). 4'-phosphopantetheinyl transferase ffp (Bacillus subtilis), Q9F4F7. Biochemical Sfp PPTase activity, qHTS. Potency, µM, without a hit: largest response in the series, negative = inhibition, usual class: inhibitors. hit rate 3.5% among 310,000;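 further: the enzyme is Sfp with the accession as filed and its product quenches rhodamine fluorescence; 0% = enzyme reaction without inhibitor and -100% = no enzyme wells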
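Reaction rates are the 30-min fluorescence difference (ex 525, em 598 nm) in wells containing 15 nM Sfp, 5 uM rhodamine-CoA and 12.5 uM BHQ-2-YbbR at pH 7.6 with 10 mM MgCl2.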
JMJD2A Tudor: qHTS Assay for Inhibitors of JMJD2A-Tudor Domain; Lysine-specific demethylase 4A (Homo sapiens), O75164; AlphaScreen JMJD2A-Tudor / H3K4me3 peptide binding; Potency, µM (highest dose often 114 µM), inactives show top-dose activity change, negative = inhibition, actives largely listed as inhibitors; hit rate 4.4% among 390,000; AID 504339, 2011; further: on the % scale 0 is the no-effect control and ±100 the full control effect; nearly all actives have a fitted effect of over 50% in size
Target sequence (O75164 whole entry, looked up, the tested form may be a part): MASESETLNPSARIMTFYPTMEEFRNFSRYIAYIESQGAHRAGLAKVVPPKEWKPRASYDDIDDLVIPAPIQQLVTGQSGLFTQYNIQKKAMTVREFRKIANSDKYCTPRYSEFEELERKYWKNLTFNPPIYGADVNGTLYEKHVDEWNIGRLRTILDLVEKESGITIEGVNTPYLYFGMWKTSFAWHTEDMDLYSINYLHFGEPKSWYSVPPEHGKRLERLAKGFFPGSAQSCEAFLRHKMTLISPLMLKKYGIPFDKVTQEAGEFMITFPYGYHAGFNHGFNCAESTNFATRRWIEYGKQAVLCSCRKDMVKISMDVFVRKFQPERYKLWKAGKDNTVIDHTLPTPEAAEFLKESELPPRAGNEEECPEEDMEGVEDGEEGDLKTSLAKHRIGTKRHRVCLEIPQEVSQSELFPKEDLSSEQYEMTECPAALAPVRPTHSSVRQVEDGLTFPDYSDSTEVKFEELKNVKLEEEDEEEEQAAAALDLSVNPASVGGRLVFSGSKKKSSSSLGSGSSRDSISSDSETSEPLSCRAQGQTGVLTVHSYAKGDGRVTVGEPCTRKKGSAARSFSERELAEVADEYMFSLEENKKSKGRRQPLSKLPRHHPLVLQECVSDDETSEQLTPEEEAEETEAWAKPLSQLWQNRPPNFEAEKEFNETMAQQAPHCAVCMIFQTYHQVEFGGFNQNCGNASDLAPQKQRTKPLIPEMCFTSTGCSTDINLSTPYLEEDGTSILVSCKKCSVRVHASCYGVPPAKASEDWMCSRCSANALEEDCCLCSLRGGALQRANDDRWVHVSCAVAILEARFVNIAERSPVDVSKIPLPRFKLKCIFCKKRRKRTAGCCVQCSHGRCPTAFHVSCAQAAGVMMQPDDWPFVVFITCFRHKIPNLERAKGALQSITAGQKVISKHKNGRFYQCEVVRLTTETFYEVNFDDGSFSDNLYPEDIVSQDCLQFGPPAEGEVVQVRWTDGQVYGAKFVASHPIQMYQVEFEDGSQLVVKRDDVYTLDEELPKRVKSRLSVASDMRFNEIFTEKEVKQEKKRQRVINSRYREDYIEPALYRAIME
G9a block: qHTS Assay for Inhibitors of Histone Lysine Methyltransferase G9a | Histone-lysine N-methyltransferase EHMT2 (Homo sapiens), Q96KQ7 | G9a H3K9 monomethylation, AlphaScreen, 2 h | Potency, µM (highest dose often 102 µM), for inactives: at the highest dose activity, negative = inhibition, usual class: inhibitors | hit rate 8.8% among 350,000; further: on the % scale 0 is the no-effect control and ±100 the full control effect; nearly all actives have a fitted effect of over 75% in size
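G9a (20 nM) was preincubated 15 min with compound, then reacted 2 h at room temperature with 500 nM biotin-H3K9 peptide and 20 µM SAM. Monomethyl-H3K9 detected by AlphaScreen using anti-H3K9me1 antibody.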
* = called active by the depositor; [ ] = remark or other dose. The call rests on the fitted dose curve; in most records, active means well fitted curve in the direction sought with a large enough effect; inconclusive means small, poorly fitted or top-dose-only effect, or another doubt; inactive means no such curve, though single readings can be large; an effect the other way counts as inactive or inconclusive. Potency means the concentration at half of the fitted maximal effect.

`Cc1cc(C(=O)NNC(=S)NCc2ccccc2)no1` gave HP1b chromo inh 43%, BAZ2B block 4%, Sfp PPTase inh 16%, JMJD2A Tudor -5% and G9a block 1%.
COc1cc(O)c(C(CCN2CCOCC2)c2ccc3c(c2)OCO3)c(OC)c1 (centres undefined) was read as HP1b chromo inh -17%, BAZ2B block -25%, Sfp PPTase inh -4%, JMJD2A Tudor inconclusive and G9a block 18%[12.7 µM].
`COC(=O)COc1ccc(Oc2nc(NC(C)(C)C)nc(N3CCOCC3)n2)nn1` gave HP1b chromo inh 8%, BAZ2B block -4%, JMJD2A Tudor -11% and G9a block 1%[59 µM].
For COc1ccc(OC)c(NC(=O)CCN2CCN(Cc3ccccc3)CC2)c1 the results were HP1b chromo inh 14%, BAZ2B block -9%, Sfp PPTase inh 4%, JMJD2A Tudor -31% and G9a block 50µM*.
For Cc1cc(Cl)cc(Cl)c1OCCN1CCCC1 the results were HP1b chromo inh inconclusive, BAZ2B block -9%, Sfp PPTase inh -1%, JMJD2A Tudor 50µM* and G9a block 50µM*.
For COc1ccc(CCNC(=O)C(=O)NCc2ccccn2)cc1 the results were HP1b chromo inh 15%, BAZ2B block -25%, Sfp PPTase inh 18%, JMJD2A Tudor -12% and G9a block 50µM*.
For Cc1cc(C)cc(N(CCC#N)C(=O)COC(=O)Cn2[nH]c(=O)c3ccccc3c2=O)c1 the results were HP1b chromo inh 21% and JMJD2A Tudor -13%.
For CCCNC(=O)COC(=O)/C=C/c1ccc(C)o1 the results were HP1b chromo inh 23%, BAZ2B block -16%, Sfp PPTase inh 7%, JMJD2A Tudor -15% and G9a block 50µM*.
Screening CCOC(=O)c1cnc2ccc(C(=O)OC)cc2c1Nc1ccc(N2CCOCC2)cc1 returned HP1b chromo inh inconclusive, BAZ2B block 18µM*, JMJD2A Tudor 50µM* and G9a block 13µM*.
`Cc1ccc2cc3cc(C(=O)NCCCN4CCCCCC4)oc3nc2c1` gave HP1b chromo inh 11%, BAZ2B block -6%, Sfp PPTase inh -8%, JMJD2A Tudor -13% and G9a block 45µM*.
For O=C(NNc1c(Cl)cccc1Cl)c1sc2ccccc2c1Cl the results were HP1b chromo inh 33% and JMJD2A Tudor inconclusive.
For C=C(C)[C@@H]1CC=C(CN2CCN(Cc3ccccc3)CC2)CC1 the results were HP1b chromo inh 6%, BAZ2B block inconclusive, Sfp PPTase inh 0%, JMJD2A Tudor inconclusive and G9a block 50µM*.
`CC(C)N(Cc1ccccc1)C(C)C` (tested in a mixture with another compound) gave Sfp PPTase inh 1%.
Nc1nonc1-c1nc2ccccc2n1Cc1ccc(Br)cc1 was read as HP1b chromo inh 55%, BAZ2B block 4%, JMJD2A Tudor -7% and G9a block 6%[59 µM].
`Cc1cccc(C)c1NC(=O)CN1C(=O)S/C(=C\c2cccn2-c2cccc(C(=O)O)c2)C1=O` gave HP1b chromo inh -11%, BAZ2B block 79µM*, Sfp PPTase inh -17%, JMJD2A Tudor 50µM* and G9a block inconclusive.
For S=C(NCc1ccccc1)C(=S)NCc1ccccc1 the results were HP1b chromo inh inconclusive and JMJD2A Tudor 35µM*.
`Cc1nn(-c2ccccc2)c2c1N(CCCC(=O)NCc1ccc(OC(C)C)cc1)C(=O)CS2` gave HP1b chromo inh 4%, BAZ2B block -12%, JMJD2A Tudor -25% and G9a block 6%[59 µM].
For Cc1ccc(C)c(N2CCN(C(=O)c3ccc4c(Cl)c5c(nc4c3)CCCC5)CC2)c1 the results were HP1b chromo inh 23%, BAZ2B block inconclusive, JMJD2A Tudor -22% and G9a block inconclusive.
`O=C(CC(=O)c1ccccc1O)c1ccc(F)cc1` gave HP1b chromo inh 29%, BAZ2B block inconclusive, Sfp PPTase inh -16%, JMJD2A Tudor -20% and G9a block 2%.
`CCn1c(SCC(=O)NC2CCCCC2)nnc1-c1cccs1` gave HP1b chromo inh 33%, BAZ2B block -5%, Sfp PPTase inh 14%, JMJD2A Tudor 2% and G9a block -16%[12.7 µM].
CCN(CC)c1ccc(NS(=O)(=O)c2ccc(OC)cc2)cc1 was read as HP1b chromo inh 25%, BAZ2B block 40µM*, Sfp PPTase inh -16%, JMJD2A Tudor -3% and G9a block 16µM*.
`O=C(/C=C/c1ccc2ccccc2n1)c1cc(Br)ccc1O` gave HP1b chromo inh 0%, BAZ2B block 56µM*, Sfp PPTase inh inconclusive, JMJD2A Tudor inconclusive and G9a block 10µM*.
`O=C(CN1CCOCC1)NC1C2CC3CC(C2)CC1C3` (centres undefined) gave HP1b chromo inh 34%, BAZ2B block 7%, Sfp PPTase inh -9%, JMJD2A Tudor -3% and G9a block -4%[2.33 µM].
Screening COc1ccc(Cl)cc1NC(=O)CN1CCN(S(=O)(=O)c2ccc(F)cc2)CC1 returned HP1b chromo inh 26%, BAZ2B block -10%, Sfp PPTase inh 5%, JMJD2A Tudor -7% and G9a block 5%.
COC(=O)c1cc(C(=O)c2cc(F)ccc2O)cn2c(=O)c3c(C)c(C)sc3nc12 was read as HP1b chromo inh -19%, BAZ2B block -29%, Sfp PPTase inh -11%, JMJD2A Tudor 40µM* and G9a block inconclusive.
For Cc1ccnc(Nc2nc(-c3sc(C)nc3C)cs2)c1 the results were HP1b chromo inh inconclusive and JMJD2A Tudor 79µM*.
COc1cc(O)c(C(CC(=O)N2CCCCC2)c2ccc(N(C)C)cc2)c(OC)c1 (centres undefined) was read as HP1b chromo inh -38%, BAZ2B block inconclusive, Sfp PPTase inh -10%, JMJD2A Tudor 50µM* and G9a block inconclusive.
For COc1ccc(CC(=O)NNS(=O)(=O)c2cccc([N+](=O)[O-])c2)cc1OC the results were HP1b chromo inh 14%, BAZ2B block 0%, Sfp PPTase inh 20%, JMJD2A Tudor 2% and G9a block -1%[59 µM].
For CCCC[C@H]1CCCO[C@@](C(=O)NCc2cc(C)n(C)n2)(C(F)(F)F)C1 the results were HP1b chromo inh 36%, Sfp PPTase inh 11% and JMJD2A Tudor -9%.
